mHTT-CaM PPI inh: inhibitors of human mutant huntingtin-calmodulin interaction. P42858. actives 3.6% (n = 190,000). inhibition, % at 15 µM. AlphaScreen His-mHTT/GST-CaM binding, luminescence
Pf apPOL block: Pf-apPOL DNA polymerase inhibition. Recombinant Pf-apPOL, molecular beacon fluorescence, 1.5 h. inhibition, % at 10 µM. actives 0.25% (n = 210,000). AID 1794808
Large screens that a line does not name were inactive; ! = repeats disagree. Hits are enriched below; roughly 3.5% of the tested compounds scored in any of these assays. No stated cut-off is given here; in the data, active means inhibition above about 50%; inactive means the rest.

CC1CCN(c2nc(N3CCC(C)CC3)nc(N3CCC(C)CC3)n2)CC1	none (no result: Pf apPOL block)
CC1=C/C(=C\c2ccc(-c3ccccc3[N+](=O)[O-])o2)C(=O)O1	mHTT-CaM PPI inh 51
COc1c(O)cc2c(c1O)C1OC(CO)C(O)C(O)C1OC2=O (centres undefined)	none (no result: mHTT-CaM PPI inh)
CCOc1ccc(NC(=O)c2ccc(F)c(S(=O)(=O)NC3CCCC3)c2)cc1	none
O=C(/C=C/c1ccc(-c2ccc(Cl)cc2)o1)c1ccco1	mHTT-CaM PPI inh 58
COc1ccc(C2CC(c3ccc(Cl)cc3Cl)Nc3nc(N)nn32)cc1 (centres undefined)	none
Cc1cc(C)n2nc(SCc3ccc(F)cc3Cl)nc2n1	mHTT-CaM PPI inh 52
O=C(Nc1nnc2ccccn12)c1ccc(Cl)cc1	mHTT-CaM PPI inh 52
O=C1N=C(N2CCOCC2)S/C1=C/C1=Cc2ccccc2OC1	mHTT-CaM PPI inh 52
CCOc1cccc2cc(C(=O)Nc3nccs3)c(=Nc3ccc(Br)cc3)oc12	none
O=C1c2ccccc2NC(c2cccs2)N1c1ccccc1 (centres undefined)	none
O=C(C[C@H]1C(=O)N(Cc2ccccc2)C[C@@H]1Cc1ccccc1)Nc1ccc(Br)cc1	mHTT-CaM PPI inh 52.4
Cc1ccc(-n2nc3c(c2NC(=O)c2cccc([N+](=O)[O-])c2)CSC3)cc1	none
O=C1CSC(c2ccccc2)N1c1ccccc1 (centres undefined)	none
COc1ccc(Cl)cc1N1C(=O)CSC1c1ccccc1[N+](=O)[O-] (centres undefined)	none
CC(C)c1cc(C2CCCN2C(=O)c2ccc3c(c2)OCO3)on1 (centres undefined)	none
COc1ccc(CN2CCc3nc(Nc4ccc(F)cc4F)ncc3C2)c(OC)c1OC	mHTT-CaM PPI inh 53
OC1(C#CC#CC2(O)CCCCC2)CCCCC1	mHTT-CaM PPI inh 82.3
Cc1cc(C2CCCN2C(=O)Nc2cc(Cl)ccc2C)no1 (centres undefined)	none
COc1cccc(/C=C2\C(=O)NN(c3cccc(C(F)(F)F)c3)C2=O)c1	mHTT-CaM PPI inh 85
O=C(CN1CCC(c2nnc(-c3ccco3)s2)CC1)c1ccc(Cl)cc1	mHTT-CaM PPI inh 72
O=C(NC1CCCC1)C1CCN(Cc2ccccc2Cl)CC1	none
COc1ccccc1Nc1nc(-c2c(C)nc3ccccn23)cs1	mHTT-CaM PPI inh 62
Cc1ccc(N2CCN(C(=O)c3cn4ccc(C)cc4n3)CC2)cc1	none
Cc1ccc(C)n1Cc1ccc(C(=O)O)cc1	mHTT-CaM PPI inh 53
COc1ccc(CNC(=O)N2CC=C(c3cn(C)c4ncccc34)CC2)cc1	none
CC1CCCC(NC(=O)c2ccc(CS(=O)(=O)Cc3ccc(Cl)cc3)o2)C1C (centres undefined)	none
O=C(Nc1ccc2c(c1)OCCO2)C1CCN(c2cc(N3CCSCC3)ncn2)CC1	mHTT-CaM PPI inh 64
CCN(Cc1cnn(CC)c1)C(=O)C1CCc2nc(N3CCCCC3)ncc2C1 (centres undefined)	none
O=C(Cc1csc(NC(=O)c2ccco2)n1)Nc1ccc(F)c(C(F)(F)F)c1	mHTT-CaM PPI inh 58.7
N#Cc1ccc(C(=O)N2CCCC(c3ccnc(Nc4ccccc4F)n3)C2)cc1 (centres undefined)	none
Cc1ccc2[nH]cc(CCN3CC(C(=O)Nc4cc(Cl)ccc4C)CC3=O)c2c1 (centres undefined)	none
CCOc1ccccc1CN1CCc2nc(N3CCN(c4ccccc4F)CC3)ncc2C1	mHTT-CaM PPI inh 66
COc1ccc(C2C(C#N)=C(N)Oc3n[nH]c(-c4cccs4)c32)c(OC)c1OC (centres undefined)	none
O=C(c1cnccn1)N1CCN(c2cc(-n3cccn3)ncn2)CC1	none
COc1ccccc1NC1=CC(=NS(=O)(=O)c2ccc(C)cc2)c2ccccc2C1=O	mHTT-CaM PPI inh 93.0
Cc1ccccc1CSc1nc2c(cnn2-c2ccccc2)c(=O)[nH]1	none
CC[C@@]1(O)C(=O)OCc2c1cc1n(c2=O)Cc2cc3c(CN(C)C)c(O)ccc3nc2-1	Pf apPOL block 84 (no result: mHTT-CaM PPI inh)
O=C(CCC1CCCN(C(=O)Nc2ccc(F)cc2)C1)NCc1cccc(F)c1 (centres undefined)	none
c1ccc(Cn2c(-c3ccccc3)csc2=Nc2ccccc2)cc1	none (no result: Pf apPOL block)
COCCNC(=O)N1CCC2(CC1)Nc1cc(F)ccc1-n1cccc12	none
CSc1ccc(NC(=O)N2CCC(n3c(-c4ccco4)nc4cccnc43)C2)cc1 (centres undefined)	none
C=C(C)COc1ccc2c(c1)OC(=Cc1cc(OC)c(OC)cc1OC)C2=O	none
N=C1SCC(=O)N1c1nonc1NC=O	none (no result: Pf apPOL block)
Cc1ccc(NC(=O)Cn2c(NCCN3CCOCC3)nc3ccccc32)cc1	none
CCOc1cc(C2C(C(=O)c3cccs3)=C(O)C(=O)N2c2nc(C)c(C)s2)ccc1O (centres undefined)	none
